Inconclusive results are not listed. Where a call stands in place of a potency, no number is given. Active and inactive are the calls of the source. The call rests on the fitted dose curve.
Test: qHTS assay for small molecule agonists of the p53 signaling pathway (AID 651631); further: nearly all actives have a fitted effect of over 15% in size
Details: HCT-116 p53RE-bla reporter, beta-lactamase FRET ratio, 16 h; series mostly up to 73.3 µM
Source text: U.S. Tox21 Program National Center for Advancing Translational Sciences [NCATS] NIH Chemical Genomics Center [NCGC] U.S. Environmental Protection Agency [EPA] National Institutes of Environmental Health Sciences [NIEHS] National Toxicology Program [NTP] U.S. Food and Drug Administration [FDA] Tox21 Assay Overview: p53, a tumor suppressor protein, is activated following cellular insult, including DNA damage and other cellular stresses. The activation of p53 regulates cell fate by inducing DNA repair, cell cycle arrest, apoptosis, or cellular senescence. The activation of p53, therefore, is a good indicator of DNA damage and other cellular stresses. The CellSensor p53RE-bla HCT-116 cell line (Invitrogen) contains a stably integrated beta-lactamase reporter gene under control of the p53 response elements. The activation of the reporter gene under culture conditions can be detected by fluorescence intensity. This cell line was used to screen the Tox21 compound library in a 1536-well plate format and to identify agonists that activate the p53 signaling pathway.
Tox21 Assay Protocol Summary: The p53RE-bla cells were dispensed at 4,000 cells/5 ul/well in 1536-well black wall/clear bottom plates using a Multidrop dispenser. After the assay plates were incubated at a 37 C/5% CO2 incubator for 5 hours, 23 nL of compounds dissolved in DMSO, positive controls or DMSO only was transferred to the assay plate by a pin tool. The plates were incubated at 37 C for 16 hours. After 1 uL of LiveBLAzerTM B/G FRET substrate was added using a Flying Reagent Dispenser, the plates were incubated at room temperature for 2 hours, and fluorescence intensity was measured by an Envision plate reader.

Row | SMILES | Potency
1 | CC(C)C[C@@H](N)C(=O)O | inactive
2 | OCCc1ccccn1 | inactive
3 | CC(=O)Oc1cccc(C)c1 | inactive
4 | CCCCCC(C)N (stereo not given) | inactive
5 | CCOC(=O)c1cnc2c(cnn2CC)c1NN=C(C)C | inactive
6 | C=C(C)C(=O)OCC1CCCO1 (stereo not given) | inactive
7 | O=S(=O)(O)c1cccc2ccccc12 | inactive
8 | NC(=O)N1c2ccccc2CC(=O)c2ccccc21 | inactive
9 | Nc1ccccn1 | inactive
10 | COc1cc(C)nc(-n2nc(C)cc2OC)n1 | inactive
11 | CC(C)C1CCC(O)CC1 (stereo not given) | inactive
12 | O=C1CCCCCCCCCCCCCCO1 | inactive
13 | CCCO[Si](OCCC)(OCCC)OCCC | inactive
14 | CN(C)C(=O)Oc1cccc([N+](C)(C)C)c1 | inactive
15 | Cc1cccc(C)c1NC(=O)CC12CCCN1CCC2 | inactive
16 | CO/N=C(\C(=O)N[C@@H]1C(=O)N2C(C(=O)O)=C(CSc3nc(=O)c(O)nn3C)CS[C@H]12)c1csc(N)n1 | inactive
17 | CCCCN1C=CN(C)C1 | inactive
18 | CC[C@H]1OC(=O)[C@H](C)[C@@H](O[C@H]2C[C@@](C)(OC)[C@@H](O)[C@H](C)O2)[C@H](C)[C@@H](O[C@@H]2O[C@H](C)C[C@H](N(C)C)[C@H]2O)[C@](C)(OC)C[C@@H](C)C(=O)[C@H](C)[C@@H](O)[C@]1(C)O | inactive
19 | Cc1ccc(C(=O)Nc2ccc(S(=O)(=O)O)c3cc(S(=O)(=O)O)cc(S(=O)(=O)O)c23)cc1NC(=O)c1cccc(NC(=O)Nc2cccc(C(=O)Nc3cc(C(=O)Nc4ccc(S(=O)(=O)O)c5cc(S(=O)(=O)O)cc(S(=O)(=O)O)c45)ccc3C)c2)c1 | inactive
20 | O=[N+]([O-])c1ccc(/C=N\O)o1 | inactive

Row | SMILES | Potency
21 | CCCCCCCCN1CCCC1=O | inactive
22 | CC(=O)Nc1ccc(OCC(O)CNC(C)C)cc1 (stereo not given) | inactive
23 | CC1(C)[C@@H]2CC[C@@]1(C)[C@H](O)C2 | inactive
24 | NCCCC[C@H](N[C@@H](CCc1ccccc1)C(=O)O)C(=O)N1CCC[C@H]1C(=O)O | inactive
25 | C=CCOCC(O)CO (stereo not given) | inactive
26 | CN1[C@@H]2CC[C@H]1CC(OC(=O)C(O)c1ccccc1)C2 (stereo not given in full) | inactive
27 | COc1cc(C(=O)OC(COCCC(C)C)CN2CCOCC2)cc(OC)c1OC (stereo not given) | inactive
28 | CC1OC1C1CCC2(C)OC2C1 (stereo not given) | inactive
29 | Cc1ccnc(NS(=O)(=O)c2ccc(N)cc2)n1 | inactive
30 | CN(C)C(=O)Oc1ccc[n+](C)c1 | inactive
31 | CCCc1ncc(C[n+]2ccccc2C)c(N)n1 | inactive
32 | CN(C)CCCN(C)CCCN(C)C | inactive
33 | CCCCOCCOC(=O)COc1cc(Cl)c(Cl)cc1Cl | inactive
34 | C=CCCCCCCCCC(=O)OCC | inactive
35 | COC(=O)Nc1ccc(Cl)c(Cl)c1 | inactive
36 | CCOc1ccccc1OCC | inactive
37 | CC(C(=O)O)c1cccc(Oc2ccccc2)c1 (stereo not given) | inactive
38 | COc1cc(-c2ccc(=O)[nH]n2)ccc1OC(F)F | inactive
39 | NC(=O)N[C@@H](CCC(=O)O)C(=O)O | inactive
40 | COc1cc(C(=O)NCc2ccc(OCCN(C)C)cc2)cc(OC)c1OC | inactive
